# An excerpt weighted towards active compounds, which were near 3.6% of everything screened.
# NPSR antag: neuropeptide S receptor (human) antagonism, cAMP; Q6W5P4; CHO-NPSR cells, cAMP TR-FRET, antagonist mode; Potency, µM (titrated, usually from 38.3 µM), without a hit: at the top dose activity change, negative = inhibition, usual class: inhibitors; 220,000 compounds, 1% hits; also: % is scaled to controls: 0 for no effect and ±100 for the full control effect; nearly all actives have a fitted effect of over 50% in size
# Target sequence (Q6W5P4 whole entry, looked up): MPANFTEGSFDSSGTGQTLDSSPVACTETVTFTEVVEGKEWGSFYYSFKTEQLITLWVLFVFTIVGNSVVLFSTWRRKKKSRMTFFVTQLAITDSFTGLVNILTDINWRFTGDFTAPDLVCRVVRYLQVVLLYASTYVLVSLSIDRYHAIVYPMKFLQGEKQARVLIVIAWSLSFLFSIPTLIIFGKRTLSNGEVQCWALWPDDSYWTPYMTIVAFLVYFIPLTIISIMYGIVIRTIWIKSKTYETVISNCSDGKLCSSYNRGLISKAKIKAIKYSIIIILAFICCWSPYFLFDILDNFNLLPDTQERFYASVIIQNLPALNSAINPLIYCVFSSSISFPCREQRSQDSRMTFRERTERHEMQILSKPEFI
# JMJD2E inh: blocks human JMJD2E demethylase activity; JMJD2E catalytic domain, FDH-coupled NADH fluorescence (FDH is formaldehyde dehydrogenase); Potency, µM (top dose mostly 57.1 µM), without a hit: at the top dose activity change, negative = inhibition, hits mostly inhibitors; 230,000 compounds, 1.6% hits; AID 2147; active = well fitted inhibition curve with a large enough effect, not every such curve was filed as active; inconclusive = small, poorly fitted or top-dose-only effect, or another doubt; inactive = no such curve, though single readings can be large or run the other way;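 also: 0% = wells with enzyme and -100% = buffer wells without enzyme; nearly all actives have a fitted effect of over 50% in size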
# Epigenetic derep: regulators of epigenetic silencing causing reporter derepression in mouse cells; 280,000 compounds, 0.2% hits; murine LDR cells, GFP reporter derepression, 30 h; Potency, µM (doses to about 53.9 µM), for the others: top-dose GFP activation, most hits filed as activators; also: % of control where 0% means no effect; nearly all actives have a fitted effect of over 60% in size
#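 GFP-positive cell count by laser-scanning cytometry (objects 20–120 um) after 30 h, 37 C compound exposure of murine LDR cells; reporter is CMV-GFP integrated at a silenced locus, inducible by HDAC or DNMT inhibitors.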
# KAT2A inh: GCN5L2 (KAT2A) acetyltransferase inhibition. Potency, µM (series often up to 58.9 µM), inactives show at the top dose activity change, negative = inhibition, usual class: inhibitors. GCN5L2 HAT assay, ThioGlo1 CoA-SH fluorescence. Q92830. 390,000 compounds, 0.21% hits; also: % is scaled to controls: 0 for no effect and ±100 for the full control effect
#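 Enzyme at 20nM final was mixed with library compounds for 15 min at room temperature. Peptide H3(1-25) at 75uM, acetyl-CoA at 70uM and ThioGlo1 at 50uM were then added. Plates were read immediately and after 20 min (Ex340nm/Em540nm).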
# IMPase Li inh: membrane-permeable IMPase blocker, potentiated with lithium; Potency, µM (top dose mostly 59.4 µM), for the others: top-dose activity, negative = IMPase inhibition, actives largely listed as inhibitors; CHO-M1 cells, IP1 TR-FRET (IP-One), carbachol + lithium; 210,000 compounds, 0.35% hits;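 also: IP1 builds up when IMPase is blocked and the TR-FRET signal falls; plate controls were basal vehicle for no effect and high inhibitor control for full effect; nearly all actives have a fitted effect of over 50% in size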
#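 CHO cells stably expressing M1 receptor (2000/well) were cultured 16–30 h, then exposed to compounds with a small lithium addition for 30 min at 37C. IP1 was measured by TR-FRET competition; AC50 from Hill fits.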
# Sfp PPTase inh: Sfp phosphopantetheinyl transferase inhibition | Q9F4F7 | Biochemical Sfp PPTase activity, qHTS | Potency, µM, for the others: largest response in the series, negative = inhibition, most hits filed as inhibitors | 310,000 compounds, 3.5% hits | AID 1490;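 also: the enzyme is Sfp with the accession as filed and its product quenches rhodamine fluorescence; 0% = enzyme reaction without inhibitor and -100% = no enzyme wells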
#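 Fluorescence-quenching assay: 15 nM Sfp-PPTase preincubated 15 min at room temperature with compound, then 5 uM rhodamine-CoA and 12.5 uM BHQ-2-labelled YbbR peptide added. Fluorescence (ex 525/em 598 nm) read at start and after 30 min; difference gives rate.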
# * hit, by the source's call; u = inconclusive; x = no result given; [ ] = another dose, or the depositor's remark. Unless noted, calls follow the shape of the dose curve; as a rule, active = well fitted curve in the direction sought with a large enough effect; inconclusive = small, poorly fitted or top-dose-only effect, or another doubt; inactive = no such curve, though single readings can be large; an effect the other way counts as inactive or inconclusive. Potency is read from the fitted curve at half-maximal effect.
SMILES,NPSR antag,JMJD2E inh,Epigenetic derep,KAT2A inh,IMPase Li inh,Sfp PPTase inh
Cc1onc(-c2ccccc2)c1C(=O)NC(=S)NNC(=O)c1ccc(O)cc1,-16.9%,2.4%,-1.9%,-1.6%,-1.6%,-26.8%
Cc1cccc(Nc2n[nH]c(=S)s2)c1C,-8.0%[46.1 µM],12.6µM*,0.0%,22.4µM*,8.7%[38.3 µM],20µM*
O=C(CCC(=O)Nc1ccc(Br)cc1)N/N=C/c1cc([N+](=O)[O-])ccc1O,-1.6%,u,3.6%,-23.8%,-1.6%,17.0%
COCC(=O)Nc1ccc(-c2cn3cccnc3n2)cc1,-8.9%[46.1 µM],u,-2.1%,u,11.2µM*,12.8%
NC(=S)NNc1c(F)c(F)c(F)c(F)c1F,20.4%,2.5%,2.4%,-16.6%,-5.3%,39.8µM*
Cc1sc(N)nc1-c1ccc2c(c1)OCCO2,x,x,x,0.5%,x,79.4µM*
O=C(O)NCc1ccccc1 (tested in a mixture with another compound),x,x,x,x,15.5%,x
COc1ccc(N=Cc2nc(-c3ccccc3)oc2OC(C)=O)cc1,u,12.5%,-2.2%,-2.9%,x,-6.4%
Cc1nc2ccccn2c(=O)c1CCN1CCC(C(=O)c2ccc(F)cc2)CC1,-3.7%,u,-0.4%,-1.1%,8.0%,7.7%
S=c1[nH]nc(COc2ccccc2)n1/N=C/c1cccc(Br)c1,x,x,x,-1.8%,x,u
Cc1ccccc1NC(=O)Cn1nnc(-c2ccc(N3CCOCC3)cc2)n1,-21.4%[46.1 µM],-12.2%,-1.1%,1.1%,10µM*,7.5%
CCOc1ccc(OCC(=O)N(C)c2c(N)n(Cc3ccccc3)c(=O)[nH]c2=O)cc1,x,x,x,1.2%,x,x
COc1ccc(N2C(=O)C(Cl)=C(Nc3c(C)n(C)n(-c4ccccc4)c3=O)C2=O)cc1,-16.6%[46.1 µM],-10.1%,-3.0%,-9.4%,30.1%[38.3 µM],44.7µM*
Cc1ccc(C(=O)OC[C@H]2O[C@H](Cl)C[C@@H]2OC(=O)c2ccc(C)cc2)cc1,x,7.4%,-1.1%,x,5.3%,-7.3%
C/C=C\C=C/C(=O)Nc1cccc(C2=NOC3(C2)C[C@H](C(N)=O)N(C(=O)c2ccc(OC)cc2)C3)c1 (stereo partly specified),18.7%,-16.4%,5.1%,-7.7%,x,12.6µM*
Cc1ccc(-c2nnn(CC(=O)N(CC(=O)NCc3ccccc3)c3cccc(C)c3C)n2)o1,u,-1.3%,0.4%,-7.2%,21.5%[38.3 µM],25.1µM*
C=CCOC(=O)C1=C(C)NC(SCC(=O)Nc2ccc(C)c(Cl)c2)=C(C#N)C1c1ccco1 (stereo unspecified),9.1%[7.67 µM],u,-6.1%,-3.8%,-4.6%[38.3 µM],35.5µM*
O=C1CN(C(=O)COc2ccc(Cl)cc2)C(c2ccc(F)cc2)c2cc(Br)ccc2N1 (stereo unspecified),x,x,-0.2%,-19.9%,x,x
OC(COc1ccc(Cl)c2ccccc12)CN1CCN(c2ccccn2)CC1 (stereo unspecified),2.6%[46.1 µM],u,-2.2%,-6.5%,8.5%[38.3 µM],79.4µM*
COC(=O)C1CCN(C(=O)Cc2c(OC)ccc3cc(Br)ccc23)CC1,-29.8%,-2.6%,-2.9%,-5.9%,u,56.2µM*
COc1ccc2cc(CN(CC3COCCO3)S(=O)(=O)c3c(C)cc(C)cc3C)c(=O)[nH]c2c1 (stereo unspecified),1.7%[46.1 µM],8.5%,-0.9%,-0.8%,-16.4%[38.3 µM],5.6%
CN(C)S(=O)(=O)c1cccc(NC(=S)Nc2ccc(Cl)cc2Cl)c1,-2.6%[46.1 µM],1.8%,1.4%,-0.2%,48.6%[38.3 µM],u
CNC(=O)C1(C(F)(F)F)C/C(=C\Cc2ccccc2)CCCO1 (stereo unspecified),x,x,x,x,x,0.8%
COC1C(OC(=O)/C=C/C=C/C=C/C=C/C(=O)O)CCC2(CO2)C1C1(C)OC1CC=C(C)C (stereo unspecified),x,x,x,-9.1%,x,-16.5%
